Pf apPOL block: Pf-apPOL DNA polymerase inhibition. 210,000 tested, 0.25% active. AID 1794808. Recombinant Pf-apPOL, molecular beacon fluorescence, 1.5 h. inhibition, % at 10 µM
mHTT-CaM PPI inh: mHTT-calmodulin interaction abrogation. 190,000 tested, 3.6% active. inhibition, % at 15 µM. AlphaScreen His-mHTT/GST-CaM binding, luminescence. AID 1671202;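 also: 0% = both proteins with DMSO and 100% = one protein alone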
The depositor's hits bear a star; x = no result shown; ! = not confirmed by another sample. Rows were chosen to be rich in hits. Some 3.5% of all compounds tested hit in one or more screens of this group. Rule as the data show it: active = inhibition above about 50%; inactive = the rest.

SMILES	Pf apPOL block	mHTT-CaM PPI inh
Cc1ccc(N=C2NC(=O)C(CC(=O)Nc3ccccc3)S2)cc1 (stereo unspecified)	-3.6	-4.0
O=C(c1ccccc1F)N1CCC2(CC1)NC(=O)N(Cc1ccccc1)C2=O	-1.7	-1.4
CC(C(=O)N1CCC(N2CCc3ccccc32)CC1)c1ccccc1 (stereo unspecified)	4.4	68.5*
COc1ccc(N2C(=O)CSC2c2ccc([N+](=O)[O-])cc2)cc1Cl (stereo unspecified)	4.1	4.0
COc1ccc(NC(=O)C2CCc3sc(C(=O)N(C)C)cc3C2)cc1Cl (stereo unspecified)	-4.8	0.0
Cn1nc(C(=O)NCc2ccc(F)cc2)c2c1CCN(C(=O)CC1CCCC1)C2	-11.6	75.8*
O=C(c1cccnc1)N1CCC(n2nc(-c3ccsc3)ccc2=O)CC1	0.2	10.3
COCCN1COc2ccc3c(c2C1)OC(=Cc1ccc(OC)c(OC)c1)C3=O	-14.6	15.2
CC(C)N1CCN(c2cc(-c3ccncc3)[nH]n2)CC1	4.3	-8.2
Cc1ccc(C(=O)N2CCN(c3nc(CN4CCOCC4)cs3)CC2)cc1C	2.7	9.4
Cc1ccccc1OCC(=O)Nc1ccc2oc(-c3ccncc3)nc2c1	7.7	69.8*
COc1ccc(C(NC(C)=O)c2cc(Cl)c3cccnc3c2O)cc1OC (stereo unspecified)	4.5	100.0*!
CCN(CC)CC(O)COCC12CC3CC(CC(C3)C1)C2 (stereo unspecified)	-0.6	-1.9
COc1ccc(N=c2scc(-c3ccc(OC)cc3F)n2CCO)cc1	-6.1	27.0
O=C(c1ccccc1Cl)N1N=C2CCCCC2C1(O)C(F)(F)F (stereo unspecified)	-0.8	-2.0
COc1ccc(C2CC(c3ccc(F)cc3)=NN2C(=O)CN(C)C(C)=O)cc1 (stereo unspecified)	-6.8	43.2
OC(c1ccccn1)C1CCN(Cc2ccc(F)c(F)c2)CC1 (stereo unspecified)	-11.0	-3.3
CCc1noc(COC2CCCN(C(=O)c3ccc4c(c3)OCO4)C2)n1 (stereo unspecified)	-5.7	-12.3
COc1ccc2nc(N3CCC(C(=O)NCCCN4CCCCC4)CC3)sc2c1	-4.0	0.0
CCOc1ccccc1CN1CCc2nc(N3CCN(c4ccccc4F)CC3)ncc2C1	3.9	65.9*
C=CCn1c2ccccc2c2nnc(SCC(=O)Nc3nc4ccc([N+](=O)[O-])cc4s3)nc21	3.9	17.0
Cc1cc(N2CCN(C)CC2)nc2ccc(NC(=O)/C=C/c3cccnc3)cc12	-6.3	5.0
CCn1ccc2sc(C)c(C(=O)N3CCN(c4ccc(F)cc4)CC3)c2c1=O	-2.9	54.9*
Cc1ccc(CN2CCCCC2c2nncn2CC2CC2)o1 (stereo unspecified)	0.3	8.1
CCOCc1cn(CC(=O)c2ccc(CC)cc2)c(C)nc1=N	-0.2	3.0
SMILES	Pf apPOL block	mHTT-CaM PPI inh
CCC(=O)Nc1cc(C(=O)NCc2cc(F)cc(F)c2)c2ccc(C)nc2c1	-0.4	54.5*
CCCOc1ccccc1C1NC(=O)NC(CC)=C1[N+](=O)[O-] (stereo unspecified)	-4.3	3.0
CC(C)n1c(C2CCN(C(=O)c3ccccn3)C2)nc2ccncc21 (stereo unspecified)	3.7	5.8
COC(=O)c1ccc(C(=O)NCC(O)(c2ccccc2)C(F)(F)F)cc1 (stereo unspecified)	-8.6	-13.0
COc1ccc(N2C=C(C(=O)N3CCC(C)CC3)S(=O)(=O)c3ccccc32)cc1	0.7	0.8
O=C(Nc1ccccc1Cl)N1CCCN(C2CCN(Cc3ccc(F)cc3)C2=O)CC1 (stereo unspecified)	-7.6	8.1
CN(Cc1ccccc1)C(=O)c1cc2c(n1C)CCN(Cc1cccc(F)c1)C2	-5.1	58.9*
CCOc1cc(C(=O)Nc2c3c(nn2C(C)(C)C)CS(=O)(=O)C3)cc(OCC)c1OCC	-2.1	9.0
Cc1cc2c(=O)n(C(C)C(=O)N3CCN(c4cccc(Cl)c4)CC3)ccc2o1 (stereo unspecified)	1.3	97.2*
Cc1ccc(Cl)cc1N(C)C(=O)C1CCN(c2cc(=O)n(C)c(=O)n2C)CC1	-2.6	50.3*
O=C(Nc1ccc(Cl)cc1)N1CCc2[nH]cnc2C1c1ccncc1 (stereo unspecified)	-1.5	-2.8
CC(C)(C)OC(=O)COc1ccc2c(c1)OC(=Cc1ccco1)C2=O	3.3	26.9
COCCC1CCN(C(=O)C(C)c2ccccc2)CC1 (stereo unspecified)	1.0	1.0
COc1ccc(N2CCN(C(=O)Cc3cn(C)c4ncccc34)CC2)cc1	-1.5	10.4
O=C(CCc1ccccc1)N1CCC(c2nc(C3CC3)n[nH]2)CC1	4.4	2.4
NC(=S)NN=Cc1cccc([N+](=O)[O-])c1	78.8*	0.3
CCCN1CCn2cc(C(=O)NCc3cccc(Br)c3)nc2C1	-4.6	38.1
O=C(Nc1cccc(-c2ccc(N3CCCCC3)nn2)c1)c1ccccc1[N+](=O)[O-]	3.4	11.9
Cc1cc(C2C(C#N)=C(N)N(c3cccc(C(F)(F)F)c3)C3=C2C(=O)CCC3)c(C)s1 (stereo unspecified)	-2.0	61.0*
CCOC(=O)c1ccccc1NC(=O)N1CCC2(CC1)Nc1ccccc1-n1cccc12	4.5	59.8*
O=[N+]([O-])c1cccc(NCc2c(O)ccc3oc4c(c23)CCCC4)c1	8.9	97.0*
O=C1c2ccccc2-c2onc3ccc(Cl)c1c23	-3.5	30.5
O=C1NC2(Nc3sc4c(c31)CCCC4)C(=O)Nc1ccccc12 (stereo unspecified)	18.4	23.0
Cn1nnc2cc(CNC(=O)c3cccc(Cl)c3)ccc21	-0.3	-7.7
O=C(Cn1cnc2ccccc2c1=O)NCCOc1ccc(-c2ccccn2)nn1	-6.2	100.3*
SMILES	Pf apPOL block	mHTT-CaM PPI inh
Cc1cc(Cl)ccc1OCC(=O)Nc1ccc2oc(-c3ccncc3)nc2c1	2.6	-1.0
COc1ccccc1C=C1Oc2c(ccc3c2CN(Cc2ccncc2)CO3)C1=O	-30.4	4.7
CC1CCC(NCC(C)(C)CN(C)C)C1 (stereo unspecified)	9.9	-1.8
CCc1ccc(C(=O)Nc2nnc3ccccn23)cc1	-10.6	58.3*
COc1ccc2oc(=Nc3ccccc3F)c(C(=O)NC(C)=O)cc2c1	92.1*	4.0
CC1C(=O)NCCN1C(=O)c1ccc(F)cc1 (stereo unspecified)	-4.7	-13.1
CCC(=O)N1CCc2sc(S(=O)(=O)Nc3ccc(F)cc3)cc2C1	-6.5	51.2*
COc1ccc(C2C3=C(Nc4ncnn42)c2ccccc2OC3c2cccc(Cl)c2)cc1 (stereo unspecified)	-9.6	41.0
O=C(Nc1c2c(nn1-c1ccc(F)cc1)CSC2)c1ccc(Br)o1	-11.1	58.0*
COc1ccc(OCC(=O)N2CCCC(C)(C(=O)NCc3cccc(OC)c3)C2)cc1 (stereo unspecified)	-2.2	2.4
COc1cc(/C=C2/NC(=O)N(Cc3ccc(Br)cc3)C2=O)cc(OC)c1O	-5.0	55.0*
N#C/C(=C\c1ccccc1F)c1nc2ccccc2s1	-7.0	4.5
COc1cc(C=O)cc(Br)c1OCc1cccc(F)c1	-9.8	-26.6
O=C(C=Cc1ccco1)c1ccc(O)cc1	2.3	6.4
COc1ccc(C(=O)N2CCC(c3nc(CNC(C)=O)cs3)CC2)c(OC)c1	0.9	2.1
O=C1OCCN1C(=O)[C@H]1[C@H](c2ccc(Cl)cc2)C(c2ccc(F)cc2)=NN1c1ccccc1	1.7	71.9*
Cc1ccc(C(c2ccc(C)o2)c2cc3c(cc2[N+](=O)[O-])OCCO3)o1	-6.0	56.0*
O=C(NCCOc1cccc2cccnc12)c1ccc(Cl)cc1Cl	-1.6	1.0
CN(C)Cc1c(O)ccc2c1OC(=Cc1cccc(Cl)c1)C2=O	10.5	10.9
CCOc1ccc(N2CC(c3nnc(NC(=O)c4ccc(Cl)cc4)o3)CC2=O)cc1 (stereo unspecified)	-2.3	8.9
